Inconclusive results are not listed. A number with no mark means an inactive call. Calls come from the whole dose curve; as a rule, active = well fitted activation curve with a large enough effect in the signal ratio in the repeat runs (not every such curve was filed as active); inconclusive = weak or mixed curves; inactive = flat fitted curve, though single readings scatter; the % refers to the signal ratio.
Experiment: qHTS assay to identify small molecule agonists of the TGF-beta/Smad signaling pathway (AID 1346859)
Details: SBE-bla HEK293T, TGF-beta/Smad beta-lactamase reporter, 5 h; series mostly up to 76.8 µM; activation: at the top concentration
Text: U.S. Tox21 Program National Center for Advancing Translational Sciences [NCATS] NIH Chemical Genomics Center [NCGC] U.S. Environmental Protection Agency [EPA] National Institutes of Environmental Health Sciences [NIEHS] National Toxicology Program [NTP] U.S. Food and Drug Administration [FDA] Tox21 Assay Overview: Transforming growth factor beta (TGF-beta) superfamily consists of a large number of structurally related dimeric proteins that act as hormones or local mediators in regulating a wide range of biological functions. This superfamily includes TGF-betas themselves, the bone morphogenetic proteins (BMPs) and the activins. These ligands induce oligomerization of serine/threonine receptor kinases and phosphorylate the cytoplasmic signaling molecules of Smad protein family. CellSensor SBE-bla HEK 293T cell line (Life Technologies, Carlsbad, CA), responsive to TGF-beta was used to screen Tox21 10K compound library for identification of agonists/antagonists of the Smad signaling pathway. This cell line contains a beta-lactamase reporter gene under control of the Smad binding element (SBE) stably integrated into HEK 293T cells.
Tox21 Assay Protocol Summary: SBE-bla HEK 293T cells were dispensed at 4,000/well in 6 uL of assay medium into black wall/clear-bottom 1536-well plates using a Multidrop Combi (ThermoFisher Scientific, Waltham, MA) dispenser. After the assay plates were incubated at 37 C and 5% CO2 for an overnight, 23 nL of compounds dissolved in DMSO, positive controls or DMSO only was transferred to the assay plate by a Pintool station (Kalypsys, San Diego, CA). The assay plates were incubated at 37 C and 5% CO2 for 5 hr. One uL of LiveBLAzer B/G FRET substrate (Life Technologies) was added using a Flying Reagent Dispenser (Aurora Discovery, San Diego, CA) and the plates were incubated at room temperature for 2 hr. Fluorescence intensity (405 nm excitation, 460 nm and 530 nm emissions) was measured using an Envision plate reader (PerkinElmer, Shelton, CT).
% is set by controls: 0 for no effect and ±100 for the full control effect.

| SMILES | activation |
| --- | --- |
| CCCCCCCCCCCCCCCC/C=C/C1CC(=O)OC1=O (stereo not given) | -2.1% [at 35.3 µM] |
| C[Si](C)(C)O[Si](O)(O)O | -0.971% |
| CCCCNCC | 0.502% |
| CCN(CC)CC | -6.66% |
| Cc1cc(C)c(N)c(Cl)c1 | -1.03% |
| CNC(C)=O | 1.4% |
| CC(=O)O[C@@H]1CC2C3CCc4cc(OC(=O)c5ccccc5)ccc4C3CCC2(C)[C@H]1OC(C)=O (stereo not given in full) | 2.88% [at 35.3 µM] |
| CCC(=O)OCCOc1ccccc1 | 0.48% |
| CCCCCC(=O)CC | -1.05% |
| Cc1ccc(OC(=O)CC(C)C)cc1 | 6.59% |
| C/C=C(\C)C=O | 2.37% |
| C=CC(=O)CC | 1.27% |
| Cc1ccc(O)c([N+](=O)[O-])c1 | 1.02% |
| CC(=O)OC/C=C(/C)CCC=C(C)C | 2.91% |
| N#Cc1ccccc1C#N | 0.0656% |
| COc1cc(NS(=O)(=O)c2ccc(N)cc2)ncn1 | -0.201% [at 35.3 µM] |
| CC(C)(C)C(=O)CC(=O)C(C)(C)C | 1.14% |
| O=C1Nc2ccccc2C1=O | 0.0504% |
| CNC(=O)c1c(I)c(NC(C)=O)c(I)c(C(=O)O)c1I | -0.794% [at 35.3 µM] |
| C=CCCCCCCCCOC(C)=O | 6.35% |

| SMILES | activation |
| --- | --- |
| O=S(=O)(O)c1ccc(Cl)cc1 | 0.371% |
| c1cc2ccc3ccc4ccc5cccc6c(c1)c2c3c4c56 | 25.1% [at 2.72 µM] |
| CCCCc1ccc(Cl)cc1 | -0.564% |
| N#CC1(N)CCCCC1 | -0.43% |
| CC(C)(C)OC=O | 0.0236% |
| CCN1CCN(C(=O)N[C@@H](C(=O)N[C@@H]2C(=O)N3C(C(=O)O)=C(CSc4nnnn4C)CS[C@H]23)c2ccc(O)cc2)C(=O)C1=O | 0.707% [at 35.3 µM] |
| CC1=C(O)C(=O)CO1 | 4.74% |
| CCOC(=O)CN1CCCC1=O | 4.83% [at 35.3 µM] |
| CCOC(=O)CC | -4.13% |
| CC(C)C(=O)Nc1cccc(C2CN3CCSC3=N2)c1 (stereo not given) | -1.18% [at 35.3 µM] |
| CC(=O)Nc1ccc(S(=O)(=O)Nc2cc(C)on2)cc1 | -0.526% [at 35.3 µM] |
| CCC(C)c1nccnc1OC (stereo not given) | -1.1% |
| C/C(Cl)=C/CCl | 0.109% |
| CSC(=O)c1cccc2nnsc12 | 0.158% |
| C=CCN1CCc2nc(N)sc2CC1 | 6.5% [at 35.3 µM] |
| C=C(C)C(=O)OCCCC | 5.6% |
| Cc1ccccc1C#N | -7.2% |
| BrCCOc1ccccc1 | 2.98% |
| C=CCCCCCCCCCCCCCC | 0.917% [at 15.8 µM] |
| O=c1[nH]c(=O)c2cn[nH]c2[nH]1 | -2.68% |

— PubChem BioAssay (Tox21)
